Experimental data: PubChem BioAssay (Tox21)
Results filed as inconclusive are left out. The source made the active and inactive calls. Unless noted, the call rests on the fitted dose curve; in most records, active means well fitted curve in the direction sought with a large enough effect in the repeat runs; inconclusive means weak or mixed curves; inactive means no such curve, though single readings can be large; an effect the other way counts as inactive or inconclusive. Positions of bridges follow the written chain, without caps; N, C: chain ends. Non-standard residues stand in square brackets, D forms with d. Residues, ends and D or L forms follow the SMILES beside them. hArg = N=C(N)NCCCC[C@H](N)C(=O)O; Mpa = O=C(O)CCS

What was measured:
[1] = molecular target: Estrogen receptor (Homo sapiens) (UniProt P03372); test: qHTS assay to identify small molecule agonists of the estrogen receptor alpha (ER-alpha) signaling pathway in the presence of an antagonist (AID 1259383; calls by dose curve; further: top concentration of the series differs between compounds; nearly all actives have a fitted effect of over 15% in size)
Chain of Estrogen receptor (Homo sapiens) (P03372 whole entry, looked up): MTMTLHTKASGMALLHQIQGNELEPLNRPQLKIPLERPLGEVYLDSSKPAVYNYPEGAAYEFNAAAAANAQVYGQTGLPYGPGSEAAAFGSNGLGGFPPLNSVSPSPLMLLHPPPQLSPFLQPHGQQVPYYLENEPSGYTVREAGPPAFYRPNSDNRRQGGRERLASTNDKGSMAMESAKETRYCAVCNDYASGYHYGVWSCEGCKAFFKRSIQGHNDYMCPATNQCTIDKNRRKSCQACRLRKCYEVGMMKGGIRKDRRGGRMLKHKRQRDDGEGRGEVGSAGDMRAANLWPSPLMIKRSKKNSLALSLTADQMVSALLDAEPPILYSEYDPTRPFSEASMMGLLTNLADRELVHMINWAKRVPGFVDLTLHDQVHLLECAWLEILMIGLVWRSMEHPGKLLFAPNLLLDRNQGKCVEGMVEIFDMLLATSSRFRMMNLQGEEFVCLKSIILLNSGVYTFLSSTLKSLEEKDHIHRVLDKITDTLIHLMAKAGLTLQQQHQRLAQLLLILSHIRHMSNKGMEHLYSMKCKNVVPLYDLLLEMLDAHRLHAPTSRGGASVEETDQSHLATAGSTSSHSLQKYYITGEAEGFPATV
How it was run: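 In VM7Luc4E2 cells, 4,000 per well, compounds at 15 concentrations were co-incubated 22hr at 37C with 10.0nM final ICI-182,780. Luminescence from the stably transfected 4×ERE-luciferase reporter was recorded 30min after ONE-Glo addition.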

[2] = qHTS assay to identify small molecule agonists of the estrogen receptor alpha (ER-alpha) signaling pathway in the presence of an antagonist - cell viability counter screen (AID 1259386);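 further: series mostly up to about 92 µM; cells exposed to compounds for 22 h at 37 °C before the viability read; nearly all actives have a fitted effect of over 30% in size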
How it was run: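 Fluorescent CellTiter-Fluor viability signal from VM7Luc4E2 cells, with the reagent added during the final hour of a 22hr compound exposure at 37C in the presence of 10.0nM ICI-182,780.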

[3] = molecular target: Progesterone receptor (Homo sapiens) (UniProt P06401); test: qHTS assay to identify small molecule agonists of the progesterone receptor (PR) signaling pathway (AID 1346784; calls by dose curve; further: nearly all actives have a fitted effect of over 30% in size)
Chain of Progesterone receptor (Homo sapiens) (P06401 whole entry, looked up): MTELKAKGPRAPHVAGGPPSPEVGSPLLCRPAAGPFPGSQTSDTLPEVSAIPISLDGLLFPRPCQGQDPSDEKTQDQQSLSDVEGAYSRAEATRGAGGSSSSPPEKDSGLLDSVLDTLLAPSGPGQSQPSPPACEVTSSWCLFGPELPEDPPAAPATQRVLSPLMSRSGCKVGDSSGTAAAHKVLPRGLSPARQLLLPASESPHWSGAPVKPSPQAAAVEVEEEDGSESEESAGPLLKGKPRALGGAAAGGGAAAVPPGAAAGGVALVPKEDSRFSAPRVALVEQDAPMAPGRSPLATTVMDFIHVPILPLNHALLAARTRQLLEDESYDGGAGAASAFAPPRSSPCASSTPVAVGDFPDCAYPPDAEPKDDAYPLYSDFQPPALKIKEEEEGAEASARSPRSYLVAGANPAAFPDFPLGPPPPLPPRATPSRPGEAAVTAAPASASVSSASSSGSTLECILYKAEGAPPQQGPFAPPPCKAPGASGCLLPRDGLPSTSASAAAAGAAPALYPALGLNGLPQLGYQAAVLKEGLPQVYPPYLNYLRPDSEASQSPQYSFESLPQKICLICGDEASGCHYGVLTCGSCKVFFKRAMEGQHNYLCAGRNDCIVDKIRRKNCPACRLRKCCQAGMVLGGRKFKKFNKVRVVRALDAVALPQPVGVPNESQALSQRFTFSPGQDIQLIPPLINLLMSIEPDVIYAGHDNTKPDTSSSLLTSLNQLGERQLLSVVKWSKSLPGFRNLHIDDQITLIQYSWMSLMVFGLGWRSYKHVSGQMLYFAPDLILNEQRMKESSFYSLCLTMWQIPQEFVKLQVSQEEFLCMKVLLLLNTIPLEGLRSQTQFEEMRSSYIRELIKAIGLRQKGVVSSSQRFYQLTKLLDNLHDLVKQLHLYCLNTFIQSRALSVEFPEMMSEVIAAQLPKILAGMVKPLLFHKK
How it was run: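 Cells (PR-UAS-bla HEK 293T, GripTite) were plated in assay medium containing 2% charcoal-stripped FBS and incubated 6 hr. Test compounds in DMSO were added for 16 hr at 37C. FRET substrate was then loaded for 2 hr at room temperature before fluorescence reading.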

[4] = molecular target: Progesterone receptor (Homo sapiens) (UniProt P06401); test: qHTS assay to identify small molecule antagonists of the progesterone receptor (PR) signaling pathway (AID 1346795; active means well fitted inhibition curve with a large enough effect in the signal ratio in the repeat runs, not every such curve was filed as active; the % refers to the signal ratio)
How it was run: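 Antagonist mode: compounds tested against 1 nM (final) promegestone stimulation in HEK293T cells expressing PR-UAS-bla reporter, 16 hr at 37C, 5% CO2; beta-lactamase activity detected via B/G FRET substrate after 2 hr at room temperature.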

[5] = qHTS assay to identify small molecule antagonists of the progesterone receptor (PR) signaling pathway - cell viability counter screen (AID 1346798); further: series mostly up to about 92 µM; nearly all actives have a fitted effect of over 50% in size
How it was run: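 Counter screen for cytotoxicity: viability of PR-UAS-bla HEK293T cells was measured with CellTiter-Glo luminescence following 16 hr compound exposure in the presence of R5020.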

[6] = qHTS assay to identify small molecule agonists of the progesterone receptor (PR) signaling pathway - cell viability counter screen (AID 1346799; calls by dose curve; further: nearly all actives have a fitted effect of over 45% in size)
How it was run: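 Cells (PR-UAS-bla HEK293T) are plated at 3,000/well in 2% charcoal-stripped FBS medium, rested 6 hr, dosed and incubated 16 hr at 37C. CellTiter-Glo is then added and luminescence measured after 30 min at room temperature.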

[7] = qHTS assay to identify small molecule antagonists of the TGF-beta/Smad signaling pathway - cell viability counter screen (AID 1346824); further: nearly all actives have a fitted effect of over 50% in size
How it was run: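 Cytotoxicity counter-screen run in the same wells as the beta-lactamase Smad reporter read: CellTiter-Glo luminescence after 30 min at room temperature. HEK 293T SBE-bla cells had 5 hr compound exposure at 37 C with TGF-beta1 (0.25 ng/mL stock).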

[8] = qHTS assay to identify small molecule agonists of the TGF-beta/Smad signaling pathway - cell viability counter screen (AID 1346829); further: top concentration of the series differs between compounds; nearly all actives have a fitted effect of over 45% in size
How it was run: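 Luminescence from CellTiter-Glo, read after a 30 min room-temperature incubation, gives cell viability of SBE-bla HEK 293T cells treated 5 hr with compounds at 37 C.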

[9] = molecular target: Thyrotropin receptor (Homo sapiens) (UniProt P16473); test: qHTS assay to identify small molecule antagonists of the thyroid stimulating hormone receptor (TSHR) signaling pathway (AID 1259385; calls by dose curve; further: nearly all actives have a fitted effect of over 20% in size)
Chain of Thyrotropin receptor (Homo sapiens) (P16473 whole entry, looked up): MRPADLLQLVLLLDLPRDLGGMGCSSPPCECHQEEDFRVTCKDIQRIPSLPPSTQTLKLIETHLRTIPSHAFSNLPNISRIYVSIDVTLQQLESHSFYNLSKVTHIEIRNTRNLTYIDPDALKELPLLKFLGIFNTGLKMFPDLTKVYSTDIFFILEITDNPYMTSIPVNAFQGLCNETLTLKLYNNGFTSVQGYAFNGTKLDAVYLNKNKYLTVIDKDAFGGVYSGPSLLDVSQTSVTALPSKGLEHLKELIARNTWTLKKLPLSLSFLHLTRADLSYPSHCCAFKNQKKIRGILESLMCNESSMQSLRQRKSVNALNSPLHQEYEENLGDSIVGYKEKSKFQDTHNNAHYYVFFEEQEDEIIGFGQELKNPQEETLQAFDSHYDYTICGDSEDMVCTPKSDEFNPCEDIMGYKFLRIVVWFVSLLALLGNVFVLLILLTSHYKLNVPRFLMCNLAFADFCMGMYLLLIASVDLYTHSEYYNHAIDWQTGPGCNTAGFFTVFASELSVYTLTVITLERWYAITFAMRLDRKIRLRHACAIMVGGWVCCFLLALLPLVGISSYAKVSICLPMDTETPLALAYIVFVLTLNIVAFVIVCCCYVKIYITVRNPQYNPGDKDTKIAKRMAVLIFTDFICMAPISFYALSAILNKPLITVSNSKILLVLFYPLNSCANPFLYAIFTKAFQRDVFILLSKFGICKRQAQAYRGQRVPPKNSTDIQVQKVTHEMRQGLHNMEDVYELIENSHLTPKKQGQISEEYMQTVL
How it was run: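 Antagonist mode: compound-treated TSHR-expressing HEK293 cells were stimulated with 1.5 ng/mL TSH (final) in presence of Ro20-1724 for 30 min at RT. HTRF cAMP detection after 1 h; each compound tested at 15 concentrations, triplicate.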

[10] = qHTS assay to identify small molecule agonists or antagonists of the thyroid stimulating hormone receptor (TSHR) signaling pathway - wild type cell line counter screen (AID 1259384; calls by dose curve)
How it was run: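 Counter screen in untransfected Hek293: compounds (15-point titration, triplicate) plus phosphodiesterase inhibitor Ro20-1724 added after 18 h plating; 30 min RT. Intracellular cAMP via competitive d2/cryptate immunoassay, 1 h incubation.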
On the % scale 0 is the no-effect control and ±100 the full control effect.

[O-][n+]1cccc(/C(Cl)=N/OC[C@@H](O)CN2CCCCC2)c1
inactive: Potency [1] | outcome [2] | Potency [3] | Potency [4] | outcome [5] | outcome [6] | outcome [7] | outcome [8]

CCN(CC)CCN
inactive: Potency [1] | outcome [9] | outcome [2] | Potency [3] | Potency [4] | outcome [5] | outcome [6] | outcome [7] | outcome [8]

CN(C)CCOC(=O)C(c1ccccc1)C1(O)CCCC1 (centres undefined)
inactive: Potency [1] | outcome [9] | outcome [2] | Potency [3] | Potency [4] | outcome [5] | outcome [6] | outcome [7] | outcome [8]

Cn1c(=O)c2[nH]c(Br)nc2n(C)c1=O
inactive: outcome [10] | outcome [9] | outcome [2] | Potency [3] | outcome [5] | outcome [6] | outcome [7] | outcome [8]

CNCCS(=O)(=O)O
inactive: outcome [10] | outcome [9] | outcome [2] | Potency [3] | Potency [4] | outcome [5] | outcome [6] | outcome [7] | outcome [8]

C=C(C)C1CC=C(C)C(=O)C1 (centres undefined)
inactive: outcome [10] | outcome [9] | outcome [2] | Potency [3] | outcome [5] | outcome [6] | outcome [7] | outcome [8]

CC(N)CCCC(C)(C)O (centres undefined)
inactive: outcome [10] | outcome [9] | outcome [2] | Potency [3] | Potency [4] | outcome [6] | outcome [7]

CN(C)CC/C=C1/c2ccccc2COc2ccc(CC(=O)O)cc21
inactive: outcome [10] | outcome [9] | outcome [2] | Potency [3] | outcome [5] | outcome [6] | outcome [7] | outcome [8]

CCCC(=O)OCCC(C)CCC=C(C)C (centres undefined)
inactive: outcome [10] | outcome [9] | outcome [2] | Potency [3] | Potency [4] | outcome [5] | outcome [6] | outcome [7] | outcome [8]

C=CC(=O)CCCCC
inactive: outcome [10] | outcome [9] | Potency [3] | Potency [4] | outcome [5] | outcome [6] | outcome [7] | outcome [8]

Cc1ccnc(N)c1
inactive: outcome [10] | outcome [9] | outcome [2] | Potency [3] | Potency [4] | outcome [5] | outcome [6] | outcome [7] | outcome [8]

O=Cc1cc2ccccc2o1
inactive: outcome [10] | outcome [9] | outcome [2] | Potency [3] | outcome [5] | outcome [6] | outcome [7] | outcome [8]

Cn1c(=O)c2c(ncn2CCO)n(C)c1=O
inactive: outcome [10] | outcome [9] | outcome [2] | Potency [4] | outcome [5] | outcome [6] | outcome [7] | outcome [8]

O=C(O)CSCC(=O)NC1CCSC1=O (centres undefined)
inactive: outcome [10] | outcome [9] | outcome [2] | Potency [3] | Potency [4] | outcome [5] | outcome [7] | outcome [8]

CC(C)OC(=O)CCC(=O)OC(C)C
inactive: outcome [10] | outcome [9] | outcome [2] | Potency [3] | Potency [4] | outcome [5] | outcome [6] | outcome [7] | outcome [8]

CC1=C(C(=O)O)N2C(=O)[C@@H](NC(=O)[C@H](N)c3ccccc3)[C@H]2SC1
inactive: Potency [1] | outcome [5] | outcome [6] | outcome [7] | outcome [8]

CC(C)=CCC[C@@](C)(O)[C@H]1CC=C(C)CC1
inactive: outcome [10] | outcome [9] | outcome [2] | Potency [3] | Potency [4] | outcome [6] | outcome [7] | outcome [8]

CCOC(CN1CCN(CC(C)C(=O)c2ccccc2)CC1)c1ccccc1 (centres undefined)
inactive: cAMP activity change [10] 5.14% [at 18.9 µM] | activity change, negative = inhibition [9] 0.0091% [at 19 µM] | activity change, negative = cytotoxicity [2] -9.47% [at 19 µM] | activation [3] 0.845% [at 19 µM] | activity change, negative = inhibition [4] 8.35% [at 18.9 µM] | activity change, negative = cytotoxicity [5] 27.5% [at 18.9 µM] | activity change, negative = cytotoxicity [6] 2.31% [at 19 µM] | viability change, negative = cytotoxic [7] -0.107% [at 15.8 µM] | activity change, negative = cytotoxicity [8] -11.2% [at 15.8 µM]

NCc1ccc(S(N)(=O)=O)cc1
inactive: outcome [10] | outcome [9] | Potency [3] | Potency [4] | outcome [5] | outcome [6] | outcome [7] | outcome [8]

c1ccc2cnccc2c1
inactive: Potency [1] | outcome [2] | Potency [3] | outcome [5] | outcome [6] | outcome [7] | outcome [8]

CC(C)(C)NC[C@H](O)COc1cccc2c1CCCC2=O
inactive: Potency [1] | outcome [2] | Potency [4] | outcome [5] | outcome [6] | outcome [7] | outcome [8]

NC(=O)[C@@H]1CSSCCC(=O)N[C@@H](CCCCN=C(N)N)C(=O)NCC(=O)N[C@@H](CC(=O)O)C(=O)N[C@@H](Cc2c[nH]c3ccccc23)C(=O)N2CCC[C@H]2C(=O)N1 ([Mpa][hArg]GDWPC-NH2; disulfide 1-7)
inactive: outcome [10] | outcome [9] | Potency [3] | Potency [4] | outcome [5] | outcome [6] | outcome [7] | outcome [8]

CC(O)CC(C)O (centres undefined)
inactive: outcome [10] | outcome [9] | Potency [3] | Potency [4] | outcome [5] | outcome [6] | outcome [7] | outcome [8]

Cc1c(C(=O)c2c[nH]n(C)c2=O)ccc(S(C)(=O)=O)c1C1=NOCC1
inactive: Potency [1] | Potency [4] | outcome [5] | outcome [6] | outcome [7] | outcome [8]

COS(=O)(=O)O
inactive: outcome [10] | outcome [9] | outcome [2] | Potency [4] | outcome [5] | outcome [6] | outcome [7] | outcome [8]
